From ChEMBL document CHEMBL2218924, “A broad activity screen in support of a chemogenomic map for kinase signalling research and drug discovery” (Biochem J, 2013)

Each compound was assayed against PAS domain-containing serine/threonine-protein kinase (Homo sapiens) (UniProt Q96RG2). Conditions: at 1 µM.
PAS domain-containing serine/threonine-protein kinase (Homo sapiens), sequence (Q96RG2 whole entry, the tested form may be a part): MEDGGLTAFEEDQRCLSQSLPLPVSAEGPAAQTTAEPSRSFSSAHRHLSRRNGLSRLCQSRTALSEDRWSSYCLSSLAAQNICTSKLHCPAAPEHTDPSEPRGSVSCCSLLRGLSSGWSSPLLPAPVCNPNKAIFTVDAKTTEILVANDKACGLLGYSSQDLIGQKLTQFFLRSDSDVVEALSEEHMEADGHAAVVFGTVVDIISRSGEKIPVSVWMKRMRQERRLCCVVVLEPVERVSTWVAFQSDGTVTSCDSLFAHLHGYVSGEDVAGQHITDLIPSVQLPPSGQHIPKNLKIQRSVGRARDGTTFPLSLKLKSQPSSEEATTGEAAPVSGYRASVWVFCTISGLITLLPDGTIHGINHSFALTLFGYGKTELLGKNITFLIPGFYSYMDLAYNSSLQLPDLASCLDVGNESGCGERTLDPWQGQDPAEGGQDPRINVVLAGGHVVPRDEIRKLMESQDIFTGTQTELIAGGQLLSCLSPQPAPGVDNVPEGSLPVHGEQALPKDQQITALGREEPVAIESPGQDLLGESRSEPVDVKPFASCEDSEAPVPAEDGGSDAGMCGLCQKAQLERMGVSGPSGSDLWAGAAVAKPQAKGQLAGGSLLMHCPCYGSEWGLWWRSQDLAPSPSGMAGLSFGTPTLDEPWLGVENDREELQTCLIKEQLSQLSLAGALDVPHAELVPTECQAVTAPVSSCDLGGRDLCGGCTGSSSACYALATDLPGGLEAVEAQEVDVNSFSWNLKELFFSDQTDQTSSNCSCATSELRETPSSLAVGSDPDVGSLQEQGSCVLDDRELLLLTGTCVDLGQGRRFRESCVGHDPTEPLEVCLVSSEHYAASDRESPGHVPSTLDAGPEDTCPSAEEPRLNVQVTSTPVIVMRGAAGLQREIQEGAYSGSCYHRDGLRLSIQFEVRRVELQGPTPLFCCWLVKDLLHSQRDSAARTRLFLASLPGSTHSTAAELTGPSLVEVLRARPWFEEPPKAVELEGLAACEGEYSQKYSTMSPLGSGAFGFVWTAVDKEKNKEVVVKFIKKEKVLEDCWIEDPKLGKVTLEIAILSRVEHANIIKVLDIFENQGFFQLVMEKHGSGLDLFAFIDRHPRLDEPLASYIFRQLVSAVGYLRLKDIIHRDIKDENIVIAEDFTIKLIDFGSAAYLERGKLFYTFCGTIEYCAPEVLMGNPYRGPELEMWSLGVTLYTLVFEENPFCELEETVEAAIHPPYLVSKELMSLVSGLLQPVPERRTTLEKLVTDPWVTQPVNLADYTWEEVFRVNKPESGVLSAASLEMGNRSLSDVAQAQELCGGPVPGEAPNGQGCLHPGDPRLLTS
Work on C[C@@H](N)[C@H]1CC[C@H](C(=O)Nc2ccncc2)CC1 yielded a residual activity of 82%. O=C1Nc2cc(Br)ccc2/C1=C1/Nc2ccccc2/C1=N\O gave a residual activity of 94%. CCN(CC)CCCCN1c2ccccc2Oc2ccc(Cl)cc21 showed a residual activity of 88%. In the case of Cc1ccc(S(=O)(=O)/C=C/C#N)cc1, the residual activity was 82%. CN(C)c1ccc(/C=C2\C(=O)Nc3ccccc32)cc1 gave a residual activity of 86%. CSc1nc(-c2ccc(F)cc2)c(-c2ccnc(NC(C)c3ccccc3)c2)[nH]1 (stereo not drawn) gave a residual activity of 95%. Oc1c2ccccc2c2c3c(cccc13)N=N2 was tested, and the residual activity was 125%. In the case of O=[N+]([O-])c1ccc(-c2nc(-c3ccc(F)cc3)c(-c3ccncc3)[nH]2)cc1, the residual activity was 126%. Cn1cc(/C=C2\C(=O)Nc3ccc(S(N)(=O)=O)cc32)c2ccccc21 was tested, and the residual activity was 97%. Compound Oc1ccc(-c2nc(-c3ccc(F)cc3)c(-c3ccncc3)[nH]2)cc1 has a residual activity of 92%. NCCNc1ncc(C(N)=O)c(Nc2cccc(C(F)(F)F)c2)n1 was tested, and the residual activity was 114%. In the case of Nc1cccc(-c2cc3c(Oc4cccc(O)c4)ncnc3[nH]2)c1, the residual activity was 123%. O=C1Nc2ccccc2/C1=C1/Nc2ccccc2/C1=N\OCCC(O)CO (stereo not drawn) showed a residual activity of 140%. For CCCCc1c(-c2ccc(O)cc2)[nH]c2nccnc12, the residual activity was 146%. In the case of O=C1NC(=O)/C(=C/c2ccc3c(c2)OC(F)(F)O3)S1, the residual activity was 81%. Work on CC(C)c1nn(-c2c(Cl)cccc2Cl)c2nc(Cc3ccc(OCCO)cc3)[nH]c(=O)c12 yielded a residual activity of 142%. Work on O=S(=O)(NCCNC/C=C/c1ccc(Br)cc1)c1cccc2cnccc12 yielded a residual activity of 141%. CC(C)N(CCC(=O)c1ccc2ccccc2c1)Cc1ccccc1 was tested, and the residual activity was 126%.
